Reference: article PMC7862700, “An all-to-all approach to the identification of sequence-specific readers for epigenetic DNA modifications on cytosine”

What was measured:
Experiment in all cases: DAPPL (digital affinity profiling via proximity ligation, sequencing); 10 mM Tris-HCl pH 7.5, 50 mM NaCl, 1 mM DTT, 4% glycerol, room temperature, 30 min; GST-TFs on glutathione beads, 16-mer random dsDNA library, 0.1% formaldehyde crosslink after washing; high values mean tight binding
FLI1 = molecular target: T1, FLI1 (Homo sapiens, UniProt Q01543 1-452); settings: protein: recombinant; tags: N-terminal GST; dsDNA, one strand shown
T1 sequence: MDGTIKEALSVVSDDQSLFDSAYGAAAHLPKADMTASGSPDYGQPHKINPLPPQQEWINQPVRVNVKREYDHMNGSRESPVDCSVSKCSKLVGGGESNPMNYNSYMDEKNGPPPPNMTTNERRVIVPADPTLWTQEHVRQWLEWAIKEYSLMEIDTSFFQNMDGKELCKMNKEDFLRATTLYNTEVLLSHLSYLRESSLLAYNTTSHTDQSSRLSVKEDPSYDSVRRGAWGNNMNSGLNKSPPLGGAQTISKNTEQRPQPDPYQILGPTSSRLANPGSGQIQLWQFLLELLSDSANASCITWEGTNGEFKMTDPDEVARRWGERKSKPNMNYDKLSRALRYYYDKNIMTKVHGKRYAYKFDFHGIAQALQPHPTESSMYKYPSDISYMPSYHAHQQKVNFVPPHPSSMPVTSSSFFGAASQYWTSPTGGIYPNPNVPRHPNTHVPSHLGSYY
Procedure, shortened: (§1)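 Human transcription factors were made in yeast as GST fusions, captured on glutathione beads and barcoded with DNA. With a tag-only sample included, the pool was incubated with 200 nmole of a random double-stranded 16-mer DNA library in Tris/NaCl/DTT/glycerol buffer at room temperature for 30 min, then crosslinked with 0.1% formaldehyde after washing, ligated by proximity, amplified and sequenced. For binding signal, each hexamer's read frequency for a factor is divided by its frequency for the tag-only sample.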

ELK1 = molecular target: T2, ELK1 (Homo sapiens, UniProt P19419 1-428); settings: protein: recombinant; tags: N-terminal GST; dsDNA, one strand shown
T2 sequence: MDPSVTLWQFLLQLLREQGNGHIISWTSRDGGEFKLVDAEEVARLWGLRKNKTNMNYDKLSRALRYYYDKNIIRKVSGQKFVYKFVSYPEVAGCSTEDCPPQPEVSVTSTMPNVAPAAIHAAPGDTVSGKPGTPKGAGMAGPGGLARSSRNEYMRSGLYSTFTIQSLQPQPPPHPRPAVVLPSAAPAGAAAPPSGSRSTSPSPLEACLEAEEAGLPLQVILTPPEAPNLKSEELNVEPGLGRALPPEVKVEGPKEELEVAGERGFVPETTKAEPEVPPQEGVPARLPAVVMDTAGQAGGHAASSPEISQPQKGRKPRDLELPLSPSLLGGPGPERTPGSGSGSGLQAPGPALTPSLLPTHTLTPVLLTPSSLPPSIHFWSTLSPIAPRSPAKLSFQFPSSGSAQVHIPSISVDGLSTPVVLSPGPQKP
Procedure, shortened: as §1

GABPA = molecular target: T3, GABPA (Homo sapiens, UniProt Q06546 1-454); settings: protein: recombinant; tags: N-terminal GST; dsDNA, one strand shown
T3 sequence: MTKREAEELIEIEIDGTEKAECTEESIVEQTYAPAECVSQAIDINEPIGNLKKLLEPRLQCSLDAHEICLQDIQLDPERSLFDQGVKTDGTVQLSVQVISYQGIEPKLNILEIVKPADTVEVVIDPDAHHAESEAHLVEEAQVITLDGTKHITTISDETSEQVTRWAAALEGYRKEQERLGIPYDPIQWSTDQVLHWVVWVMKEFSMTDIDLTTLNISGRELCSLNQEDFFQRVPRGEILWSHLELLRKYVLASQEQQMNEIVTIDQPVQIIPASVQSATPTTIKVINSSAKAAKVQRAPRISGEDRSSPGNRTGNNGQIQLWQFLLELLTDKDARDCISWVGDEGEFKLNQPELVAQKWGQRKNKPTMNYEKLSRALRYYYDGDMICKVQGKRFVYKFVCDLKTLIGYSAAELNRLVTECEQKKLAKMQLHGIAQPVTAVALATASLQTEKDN
Procedure, shortened: as §1

ERG = molecular target: T4, ERG (Homo sapiens, UniProt P11308 1-479); settings: protein: recombinant; tags: N-terminal GST; dsDNA, one strand shown
T4 sequence: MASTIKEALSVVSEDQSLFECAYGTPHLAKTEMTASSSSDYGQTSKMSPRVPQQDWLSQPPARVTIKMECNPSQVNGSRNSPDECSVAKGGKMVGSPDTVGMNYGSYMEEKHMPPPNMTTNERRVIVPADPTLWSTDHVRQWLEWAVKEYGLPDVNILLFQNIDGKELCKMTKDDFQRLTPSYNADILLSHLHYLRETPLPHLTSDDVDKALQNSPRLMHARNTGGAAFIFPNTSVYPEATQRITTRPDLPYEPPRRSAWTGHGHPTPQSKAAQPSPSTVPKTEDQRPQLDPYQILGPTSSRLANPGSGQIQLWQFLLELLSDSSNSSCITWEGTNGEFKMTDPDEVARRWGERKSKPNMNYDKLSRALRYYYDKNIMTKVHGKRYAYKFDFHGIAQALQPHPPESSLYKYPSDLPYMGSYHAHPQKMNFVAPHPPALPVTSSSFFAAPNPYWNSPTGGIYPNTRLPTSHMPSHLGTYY
Procedure, shortened: as §1

ELF1 = ELF1 (Homo sapiens, UniProt P32519 1-619); settings: protein: recombinant; tags: N-terminal GST; dsDNA, one strand shown
Procedure, shortened: as §1

EHF = molecular target: T5, EHF (Homo sapiens, UniProt Q9NZC4 1-300); settings: protein: recombinant; tags: N-terminal GST; dsDNA, one strand shown
T5 sequence: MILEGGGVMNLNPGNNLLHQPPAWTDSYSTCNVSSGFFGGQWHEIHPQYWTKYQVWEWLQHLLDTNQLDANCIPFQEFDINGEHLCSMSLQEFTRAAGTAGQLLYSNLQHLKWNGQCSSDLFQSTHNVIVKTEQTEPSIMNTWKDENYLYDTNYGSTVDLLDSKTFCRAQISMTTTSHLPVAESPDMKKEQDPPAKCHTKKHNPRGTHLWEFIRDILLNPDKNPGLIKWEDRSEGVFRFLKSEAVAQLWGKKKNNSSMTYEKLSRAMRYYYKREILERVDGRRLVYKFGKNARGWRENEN
Procedure, shortened: as §1

SPI1 = SPI1 (Homo sapiens, UniProt P17947 1-270); settings: protein: recombinant; tags: N-terminal GST; dsDNA, one strand shown
Procedure, shortened: as §1

SPIB = SPIB (Homo sapiens, UniProt Q01892 1-262); settings: protein: recombinant; tags: N-terminal GST; dsDNA, one strand shown
Procedure, shortened: as §1

ELK3 = molecular target: T6, ELK3 (Homo sapiens, UniProt P41970 1-407); settings: protein: recombinant; tags: N-terminal GST; dsDNA, one strand shown
T6 sequence: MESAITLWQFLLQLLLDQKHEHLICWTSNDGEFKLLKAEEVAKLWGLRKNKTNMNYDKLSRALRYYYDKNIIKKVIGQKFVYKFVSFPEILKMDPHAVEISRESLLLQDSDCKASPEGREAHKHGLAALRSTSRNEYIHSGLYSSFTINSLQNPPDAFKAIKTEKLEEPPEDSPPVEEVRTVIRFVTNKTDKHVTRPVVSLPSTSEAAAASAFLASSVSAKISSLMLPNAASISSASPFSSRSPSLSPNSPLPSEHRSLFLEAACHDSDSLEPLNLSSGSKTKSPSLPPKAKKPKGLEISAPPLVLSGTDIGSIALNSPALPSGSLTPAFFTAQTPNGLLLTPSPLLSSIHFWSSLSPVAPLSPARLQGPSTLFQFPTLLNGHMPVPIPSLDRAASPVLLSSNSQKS
Procedure, shortened: as §1

FEV = molecular target: T7, FEV (Homo sapiens, UniProt Q99581 1-238); settings: protein: recombinant; tags: N-terminal GST; dsDNA, one strand shown
T7 sequence: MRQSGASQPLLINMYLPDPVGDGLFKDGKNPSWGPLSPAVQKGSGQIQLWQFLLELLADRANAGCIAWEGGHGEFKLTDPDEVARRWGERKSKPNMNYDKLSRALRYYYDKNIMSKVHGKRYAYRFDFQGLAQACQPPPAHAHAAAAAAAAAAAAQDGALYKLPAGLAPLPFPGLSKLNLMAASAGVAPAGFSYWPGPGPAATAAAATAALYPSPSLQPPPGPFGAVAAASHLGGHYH
Procedure, shortened: as §1

ETV5 = ETV5 (Homo sapiens, UniProt P41161 1-510); settings: protein: recombinant; tags: N-terminal GST; dsDNA, one strand shown
Procedure, shortened: as §1

HSF1 = HSF1 (Homo sapiens, UniProt Q00613 1-529); settings: protein: recombinant; tags: N-terminal GST; chain copies: 3; dsDNA, one strand shown
Procedure, shortened: as §1

SPIC = molecular target: T8, SPIC (Homo sapiens, UniProt Q8N5J4 1-248); settings: protein: recombinant; tags: N-terminal GST; dsDNA, one strand shown
T8 sequence: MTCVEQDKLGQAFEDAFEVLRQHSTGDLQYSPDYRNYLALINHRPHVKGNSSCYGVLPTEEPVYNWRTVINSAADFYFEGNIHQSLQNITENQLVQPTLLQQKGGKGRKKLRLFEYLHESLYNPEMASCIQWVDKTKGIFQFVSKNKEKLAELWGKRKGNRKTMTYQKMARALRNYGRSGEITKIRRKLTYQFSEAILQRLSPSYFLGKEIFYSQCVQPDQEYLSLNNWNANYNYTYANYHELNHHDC
Procedure, shortened: as §1

ELF4 = ELF4 (Homo sapiens, UniProt Q99607 1-663); settings: protein: recombinant; tags: N-terminal GST; dsDNA, one strand shown
Procedure, shortened: as §1

ELK4 = molecular target: T9, ELK4 (Homo sapiens, UniProt P28324-2 1-405); settings: protein: recombinant; tags: N-terminal GST; dsDNA, one strand shown
T9 sequence: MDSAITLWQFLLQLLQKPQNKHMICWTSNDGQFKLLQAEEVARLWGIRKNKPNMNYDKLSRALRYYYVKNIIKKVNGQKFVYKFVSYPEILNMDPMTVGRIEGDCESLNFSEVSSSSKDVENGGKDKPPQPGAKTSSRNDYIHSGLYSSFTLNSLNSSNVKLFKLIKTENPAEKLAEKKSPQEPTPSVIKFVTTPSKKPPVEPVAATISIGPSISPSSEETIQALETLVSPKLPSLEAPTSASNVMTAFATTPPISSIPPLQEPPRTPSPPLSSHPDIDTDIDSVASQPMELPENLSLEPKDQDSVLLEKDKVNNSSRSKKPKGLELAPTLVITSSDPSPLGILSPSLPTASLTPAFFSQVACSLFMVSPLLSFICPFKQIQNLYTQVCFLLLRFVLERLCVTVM
Procedure, shortened: as §1

ETV2 = molecular target: T10, ETV2 (Homo sapiens, UniProt O00321 1-342); settings: protein: recombinant; tags: N-terminal GST; dsDNA, one strand shown
T10 sequence: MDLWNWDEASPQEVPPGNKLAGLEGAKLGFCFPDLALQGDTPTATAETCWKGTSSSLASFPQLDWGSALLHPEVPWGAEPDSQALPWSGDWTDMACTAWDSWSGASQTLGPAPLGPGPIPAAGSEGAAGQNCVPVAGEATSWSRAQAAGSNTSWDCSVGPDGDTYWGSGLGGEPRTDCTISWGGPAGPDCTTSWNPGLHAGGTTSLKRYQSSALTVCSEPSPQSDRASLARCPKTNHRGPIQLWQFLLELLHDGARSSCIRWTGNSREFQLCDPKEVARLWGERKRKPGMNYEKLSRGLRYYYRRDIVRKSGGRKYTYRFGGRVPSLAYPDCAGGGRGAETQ
Procedure, shortened: as §1

ELF3 = molecular target: T11, ELF3 (Homo sapiens, UniProt P78545 1-371); settings: protein: recombinant; tags: N-terminal GST; dsDNA, one strand shown
T11 sequence: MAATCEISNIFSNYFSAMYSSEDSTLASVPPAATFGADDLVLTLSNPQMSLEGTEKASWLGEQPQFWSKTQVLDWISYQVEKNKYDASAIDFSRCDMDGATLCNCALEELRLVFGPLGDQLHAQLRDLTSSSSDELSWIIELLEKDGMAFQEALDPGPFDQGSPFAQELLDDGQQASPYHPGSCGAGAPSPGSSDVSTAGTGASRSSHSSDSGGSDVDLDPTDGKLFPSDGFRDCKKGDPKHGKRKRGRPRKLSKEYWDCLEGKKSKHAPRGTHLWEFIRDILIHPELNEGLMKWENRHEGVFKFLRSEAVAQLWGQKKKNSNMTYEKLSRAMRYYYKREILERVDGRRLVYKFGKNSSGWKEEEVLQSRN
Procedure, shortened: as §1

CRX = CRX (Homo sapiens, UniProt O43186 1-299); settings: protein: recombinant; tags: N-terminal GST; dsDNA, one strand shown
Procedure, shortened: as §1

ETV1 = ETV1 (Homo sapiens, UniProt P50549 1-477); settings: protein: recombinant; tags: N-terminal GST; dsDNA, one strand shown
Procedure, shortened: as §1

SPIB, sequence (Q01892 whole entry): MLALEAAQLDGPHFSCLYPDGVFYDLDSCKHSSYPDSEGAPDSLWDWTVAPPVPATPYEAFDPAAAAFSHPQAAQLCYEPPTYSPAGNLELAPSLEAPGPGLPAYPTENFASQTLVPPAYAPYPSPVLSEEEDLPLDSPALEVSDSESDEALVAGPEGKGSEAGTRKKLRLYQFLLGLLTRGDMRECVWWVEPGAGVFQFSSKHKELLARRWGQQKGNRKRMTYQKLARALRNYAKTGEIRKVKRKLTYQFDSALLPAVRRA
ELF1, sequence (P32519 whole entry): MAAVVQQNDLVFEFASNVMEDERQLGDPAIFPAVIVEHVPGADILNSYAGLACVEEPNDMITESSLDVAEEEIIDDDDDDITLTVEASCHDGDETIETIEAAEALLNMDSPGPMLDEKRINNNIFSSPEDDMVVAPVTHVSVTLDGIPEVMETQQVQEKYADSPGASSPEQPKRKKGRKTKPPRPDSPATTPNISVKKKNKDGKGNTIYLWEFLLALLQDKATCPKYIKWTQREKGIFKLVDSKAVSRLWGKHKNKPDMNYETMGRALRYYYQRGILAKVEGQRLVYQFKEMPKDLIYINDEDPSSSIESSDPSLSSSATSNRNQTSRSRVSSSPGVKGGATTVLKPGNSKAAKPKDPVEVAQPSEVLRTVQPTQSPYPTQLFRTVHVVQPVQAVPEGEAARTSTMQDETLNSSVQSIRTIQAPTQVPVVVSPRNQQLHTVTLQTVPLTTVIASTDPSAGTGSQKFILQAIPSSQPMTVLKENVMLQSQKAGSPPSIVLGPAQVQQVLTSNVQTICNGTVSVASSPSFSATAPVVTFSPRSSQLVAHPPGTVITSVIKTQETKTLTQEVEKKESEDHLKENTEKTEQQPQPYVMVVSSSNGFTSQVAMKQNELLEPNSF
ETV5, sequence (P41161 whole entry): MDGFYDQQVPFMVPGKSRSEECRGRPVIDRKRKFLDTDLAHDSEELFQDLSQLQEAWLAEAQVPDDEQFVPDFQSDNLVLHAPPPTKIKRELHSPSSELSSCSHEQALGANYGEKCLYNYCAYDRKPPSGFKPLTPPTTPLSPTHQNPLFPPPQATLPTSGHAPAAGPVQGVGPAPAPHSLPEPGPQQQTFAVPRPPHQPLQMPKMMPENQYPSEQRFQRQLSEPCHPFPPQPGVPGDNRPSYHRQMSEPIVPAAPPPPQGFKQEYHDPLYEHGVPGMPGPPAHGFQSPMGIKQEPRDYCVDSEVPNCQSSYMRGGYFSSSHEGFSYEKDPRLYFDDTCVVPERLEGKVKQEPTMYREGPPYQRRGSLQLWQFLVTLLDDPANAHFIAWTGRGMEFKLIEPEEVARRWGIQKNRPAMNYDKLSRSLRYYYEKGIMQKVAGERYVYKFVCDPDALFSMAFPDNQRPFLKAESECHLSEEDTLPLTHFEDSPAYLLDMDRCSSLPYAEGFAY
ETV1, sequence (P50549 whole entry): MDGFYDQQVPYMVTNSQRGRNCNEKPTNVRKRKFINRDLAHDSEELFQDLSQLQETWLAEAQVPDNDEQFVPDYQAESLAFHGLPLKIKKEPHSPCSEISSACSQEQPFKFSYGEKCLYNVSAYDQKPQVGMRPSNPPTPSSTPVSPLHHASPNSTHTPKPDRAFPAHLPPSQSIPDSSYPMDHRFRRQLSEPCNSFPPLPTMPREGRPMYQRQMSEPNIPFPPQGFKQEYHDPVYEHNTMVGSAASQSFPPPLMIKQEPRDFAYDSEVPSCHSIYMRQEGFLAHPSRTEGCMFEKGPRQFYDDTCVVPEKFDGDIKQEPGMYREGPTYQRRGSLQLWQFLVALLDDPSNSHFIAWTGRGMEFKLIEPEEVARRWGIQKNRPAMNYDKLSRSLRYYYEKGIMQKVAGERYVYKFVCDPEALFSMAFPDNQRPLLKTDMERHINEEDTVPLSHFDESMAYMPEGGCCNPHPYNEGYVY
HSF1, sequence (Q00613 whole entry): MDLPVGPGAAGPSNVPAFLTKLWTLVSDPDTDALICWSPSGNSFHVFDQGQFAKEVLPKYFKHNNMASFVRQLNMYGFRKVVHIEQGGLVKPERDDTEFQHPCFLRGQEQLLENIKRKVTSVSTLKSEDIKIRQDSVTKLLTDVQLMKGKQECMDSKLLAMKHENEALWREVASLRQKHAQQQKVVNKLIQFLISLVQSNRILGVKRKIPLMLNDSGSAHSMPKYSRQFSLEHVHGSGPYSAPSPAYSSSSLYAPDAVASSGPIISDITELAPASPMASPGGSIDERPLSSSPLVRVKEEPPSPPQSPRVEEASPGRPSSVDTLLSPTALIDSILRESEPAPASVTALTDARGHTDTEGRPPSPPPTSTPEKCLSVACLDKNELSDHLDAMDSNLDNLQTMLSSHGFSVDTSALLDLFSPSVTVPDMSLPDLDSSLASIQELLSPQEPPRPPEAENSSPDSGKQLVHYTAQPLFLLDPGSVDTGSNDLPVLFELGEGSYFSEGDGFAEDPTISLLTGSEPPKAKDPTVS
CRX, sequence (O43186 whole entry): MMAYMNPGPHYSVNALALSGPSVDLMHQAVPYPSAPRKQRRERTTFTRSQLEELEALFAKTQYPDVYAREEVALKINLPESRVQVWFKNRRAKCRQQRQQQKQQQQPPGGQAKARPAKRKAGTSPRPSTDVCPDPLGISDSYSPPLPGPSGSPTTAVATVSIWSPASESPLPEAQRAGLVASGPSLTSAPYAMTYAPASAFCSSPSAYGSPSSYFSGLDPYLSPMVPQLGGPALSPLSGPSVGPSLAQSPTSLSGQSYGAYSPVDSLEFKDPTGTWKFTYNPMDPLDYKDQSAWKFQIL
ELF4, sequence (Q99607 whole entry): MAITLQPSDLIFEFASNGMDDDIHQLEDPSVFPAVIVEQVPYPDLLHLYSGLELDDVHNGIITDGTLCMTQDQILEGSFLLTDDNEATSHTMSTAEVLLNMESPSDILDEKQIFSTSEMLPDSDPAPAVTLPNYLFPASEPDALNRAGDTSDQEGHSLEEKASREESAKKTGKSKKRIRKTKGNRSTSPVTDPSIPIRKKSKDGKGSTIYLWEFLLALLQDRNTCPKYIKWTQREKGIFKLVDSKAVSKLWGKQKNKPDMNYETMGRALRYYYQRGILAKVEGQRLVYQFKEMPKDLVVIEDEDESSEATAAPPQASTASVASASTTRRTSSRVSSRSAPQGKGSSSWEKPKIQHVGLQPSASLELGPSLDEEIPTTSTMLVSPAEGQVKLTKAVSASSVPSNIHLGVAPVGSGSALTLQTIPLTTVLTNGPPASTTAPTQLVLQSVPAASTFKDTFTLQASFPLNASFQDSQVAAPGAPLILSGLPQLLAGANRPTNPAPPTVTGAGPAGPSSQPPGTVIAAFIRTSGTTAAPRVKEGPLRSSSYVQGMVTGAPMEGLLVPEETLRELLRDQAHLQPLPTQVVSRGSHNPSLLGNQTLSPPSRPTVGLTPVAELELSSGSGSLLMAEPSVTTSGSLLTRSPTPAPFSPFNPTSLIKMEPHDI

ATACTT
binding signal (FLI1): 1.57 fold enrichment (6-mer frequency, TF over GST control)
binding signal (ELK1): 1.6 fold enrichment (6-mer frequency, TF over GST control)
binding signal (GABPA): 1.54 fold enrichment (6-mer frequency, TF over GST control)
binding signal (ERG): 1.68 fold enrichment (6-mer frequency, TF over GST control)
binding signal (ELF1): 1.61 fold enrichment (6-mer frequency, TF over GST control)
binding signal (EHF): 1.71 fold enrichment (6-mer frequency, TF over GST control)
binding signal (SPI1): 1.67 fold enrichment (6-mer frequency, TF over GST control)
binding signal (SPIB): 1.48 fold enrichment (6-mer frequency, TF over GST control)
binding signal (ELK3): 1.7 fold enrichment (6-mer frequency, TF over GST control)
binding signal (FEV): 1.6 fold enrichment (6-mer frequency, TF over GST control)
binding signal (ETV5): 1.6 fold enrichment (6-mer frequency, TF over GST control)
binding signal (HSF1): 1.34 fold enrichment (6-mer frequency, TF over GST control)
binding signal (SPIC): 1.58 fold enrichment (6-mer frequency, TF over GST control)
binding signal (ELF4): 1.55 fold enrichment (6-mer frequency, TF over GST control)
binding signal (ELK4): 1.55 fold enrichment (6-mer frequency, TF over GST control)
binding signal (ETV2): 1.53 fold enrichment (6-mer frequency, TF over GST control)
binding signal (ELF3): 1.58 fold enrichment (6-mer frequency, TF over GST control)
binding signal (CRX): 1.71 fold enrichment (6-mer frequency, TF over GST control)
binding signal (ETV1): 1.72 fold enrichment (6-mer frequency, TF over GST control)
